Screening results: PubChem BioAssay, several laboratories
rCAG binder: r(CAG) repeat RNA binding; TO-PRO-1 dye displacement fluorescence; inhibition, % at 3 µM; actives 1.3% (n = 370,000);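 active = inhibition above the plate cutoff, the mean of all test compounds on that plate plus 3 SD, cut at about 35% in these data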;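 also: 0% = DMSO alone and 100% = 100 µM mitoxantrone as full dye displacement; higher means more dye released from RNA so lower well fluorescence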
DNMT1 block: inhibitors of human DNMT1. P26358. DNMT1 molecular beacon, Hinp1I cleavage, fluorescence. inhibition (reported as % activation of signal), % at 10 µM. actives 0.83% (n = 360,000); in the data active = inhibition above about 50%
Target sequence (P26358 504-1616 limits assumed): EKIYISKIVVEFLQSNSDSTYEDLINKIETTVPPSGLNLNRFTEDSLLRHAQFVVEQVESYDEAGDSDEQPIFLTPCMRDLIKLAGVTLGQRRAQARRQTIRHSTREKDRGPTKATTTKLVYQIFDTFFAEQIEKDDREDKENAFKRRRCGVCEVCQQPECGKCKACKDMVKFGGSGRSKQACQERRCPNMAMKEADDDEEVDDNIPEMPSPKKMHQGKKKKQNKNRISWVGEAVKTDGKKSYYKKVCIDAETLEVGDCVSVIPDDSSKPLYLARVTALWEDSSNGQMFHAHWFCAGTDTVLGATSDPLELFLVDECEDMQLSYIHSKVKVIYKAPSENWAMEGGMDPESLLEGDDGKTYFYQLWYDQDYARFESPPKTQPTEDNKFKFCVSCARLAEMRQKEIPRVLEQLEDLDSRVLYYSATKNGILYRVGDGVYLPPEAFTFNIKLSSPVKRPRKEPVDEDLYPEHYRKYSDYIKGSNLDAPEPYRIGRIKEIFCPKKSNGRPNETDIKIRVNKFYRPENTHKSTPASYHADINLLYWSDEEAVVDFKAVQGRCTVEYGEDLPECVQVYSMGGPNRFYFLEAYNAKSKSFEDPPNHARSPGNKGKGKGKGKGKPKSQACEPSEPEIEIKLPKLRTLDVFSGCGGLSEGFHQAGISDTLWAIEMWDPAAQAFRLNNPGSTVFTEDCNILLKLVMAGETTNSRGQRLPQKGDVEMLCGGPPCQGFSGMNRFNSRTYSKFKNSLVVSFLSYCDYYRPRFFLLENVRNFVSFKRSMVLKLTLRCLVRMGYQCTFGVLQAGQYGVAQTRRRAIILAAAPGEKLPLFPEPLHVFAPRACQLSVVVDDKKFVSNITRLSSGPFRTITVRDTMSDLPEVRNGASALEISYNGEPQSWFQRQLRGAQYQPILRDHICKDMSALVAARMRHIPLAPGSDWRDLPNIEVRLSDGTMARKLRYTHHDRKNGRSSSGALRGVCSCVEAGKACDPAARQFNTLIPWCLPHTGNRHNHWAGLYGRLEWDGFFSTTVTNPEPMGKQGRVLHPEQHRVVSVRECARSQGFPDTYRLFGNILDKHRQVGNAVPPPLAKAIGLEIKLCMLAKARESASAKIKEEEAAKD
UHRF1 binding: blocks human UHRF1 binding to methylated DNA; UHRF1 binding to methylated oligo, TR-FRET; inhibition, % at 4.4 µM; actives 0.75% (n = 370,000);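 also: UHRF1 SRA domain binding a hemimethylated CpG hairpin DNA probe; 0% = median of test compound wells and 100% = reference inhibitor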
MBD2 inh: MBD2-methylated oligo binding inhibition; AID 686964; TR-FRET, MBD2 binding to methylated oligonucleotide; inhibition, % at 4.4 µM; Q9UBB5; actives 0.31% (n = 370,000); in the data active = inhibition above about 13%
LEDGF integ inh: blocks HIV-1 LEDGF/p75-dependent DNA integration; TR-FRET IN-LEDGF/p75 DNA integration, Eu/Cy5; inhibition, % at 3.7 µM; actives 0.64% (n = 370,000); AID 743269;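 active = inhibition above the screen-wide mean plus 3 SD, cut at about 13% in these data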;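 also: signal is the Cy5 over europium emission ratio at 671 and 618 nm; 0% = plate median of compound wells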
PG9 Ab binder: PG9 antibody binding by small molecule. AID 624416. TR-FRET gp120-PG9 antibody binding. actives 0.43% (n = 360,000). inhibition, % at 6.7 µM; in the data active = inhibition above about 8.5%
UHRF1 ctr MBD2: counter-screen for MBD2 inhibitors: human UHRF1 methylated DNA binding inhibitors. UHRF1 binding to methylated oligonucleotide, TR-FRET. shares compounds with MBD2 inh. actives 25% (n = 1,000). inhibition, % at 4.4 µM;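 also: UHRF1 SRA domain binding a labeled hemimethylated CpG hairpin DNA; 0% = vehicle only and 100% = reference inhibitor with vehicle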
MBD2 confirm: MBD2-DBD methyl-DNA binding inhibition, TR-FRET confirmation. shares compounds with MBD2 inh. TR-FRET MBD2-DBD binding to methylated oligonucleotide. inhibition, % at 4.4 µM. actives 26% (n = 1,000). AID 720531; in the data active = inhibition above about 14%
The depositor's hits bear a star. A selection: hits, their analogues and other compounds. The true share with any hit is near 3.5%. Rule as the data show it, unless noted: active = inhibition above about 21%; inactive = the rest.

How did N#CC1=C(N)Oc2cc(N)ccc2C1c1ccc(Cl)cc1 (configuration not stated) do in these assays?
rCAG binder: 8; DNMT1 block: -8; UHRF1 binding: -7; MBD2 inh: -3; LEDGF integ inh: 5; PG9 Ab binder: 0

Results for Cc1ccc(Cn2cc(CN3[C@@H](Cc4ccccc4)COc4cc(Br)ccc4S3(=O)=O)nn2)cc1 ?
rCAG binder: 1; UHRF1 binding: -2; MBD2 inh: -3; LEDGF integ inh: -2

Results for COc1ccccc1OCC(O)CNCc1ccc2c(c1)OCO2 (configuration not stated) ?
rCAG binder: -4; DNMT1 block: 0; UHRF1 binding: 0; MBD2 inh: 18*; LEDGF integ inh: -1; PG9 Ab binder: -1; UHRF1 ctr MBD2: 8; MBD2 confirm: 5

What do the screens show for `O=C(CN1CCOCC1)NNc1c2ccccc2nc2ccccc12`?
rCAG binder: -1; DNMT1 block: 2; UHRF1 binding: -8; MBD2 inh: -8; LEDGF integ inh: -1; PG9 Ab binder: -20

What do the screens show for `COC(=O)C1CCN(C(c2cccs2)c2sc3nc(C)nn3c2O)CC1` (configuration not stated)?
rCAG binder: 0; DNMT1 block: 6; UHRF1 binding: 10; MBD2 inh: 19*; LEDGF integ inh: -2; PG9 Ab binder: -1; UHRF1 ctr MBD2: 1; MBD2 confirm: 2

How did O=c1[nH]c(SCCOc2ccccc2F)nc2ccccc12 do in these assays?
rCAG binder: 3; DNMT1 block: -5; UHRF1 binding: 23*; MBD2 inh: 14*; LEDGF integ inh: 2; PG9 Ab binder: 0; UHRF1 ctr MBD2: 6; MBD2 confirm: 2

How did N#CCSc1ncnc2sc3c(c12)CCC3 do in these assays?
rCAG binder: 13; DNMT1 block: 48; UHRF1 binding: 24*; MBD2 inh: 14*; LEDGF integ inh: 5; PG9 Ab binder: 5; UHRF1 ctr MBD2: 7; MBD2 confirm: 4

What do the screens show for `O=C(COC(=O)C1CC1)NC(=O)c1ccccc1`?
rCAG binder: 1; DNMT1 block: 1; UHRF1 binding: 23*; MBD2 inh: 16*; LEDGF integ inh: 7; PG9 Ab binder: -1; UHRF1 ctr MBD2: 6; MBD2 confirm: 2

What do the screens show for `CCN(c1ccccc1)S(=O)(=O)c1ccc(Cl)c(NC(=O)CNCc2ccccc2OC)c1`?
rCAG binder: 5; DNMT1 block: 1; UHRF1 binding: 2; MBD2 inh: -2; LEDGF integ inh: -2; PG9 Ab binder: 0

How did CC1CCCN(CCCNC(=O)c2ccc3c(c2)N(Cc2ccc(F)cc2)C(=O)c2ccccc2S3=O)C1 (configuration not stated) do in these assays?
rCAG binder: -4; DNMT1 block: -4; UHRF1 binding: -1; MBD2 inh: 17*; LEDGF integ inh: 0; PG9 Ab binder: -2; UHRF1 ctr MBD2: 7; MBD2 confirm: 3

How did C[C@@H]1ON(C)[C@H]2C[C@H]3c4[nH]c5c(-c6cc(Cl)cc(Cl)c6)cccc5c4CCN3C(=O)[C@@H]12 do in these assays?
rCAG binder: 5; UHRF1 binding: 1; MBD2 inh: 2; LEDGF integ inh: 4; PG9 Ab binder: 1

Results for CC(=O)Nc1ccc2c(c1)ncn2C1CCCCC1 ?
rCAG binder: -3; DNMT1 block: 1; UHRF1 binding: -2; MBD2 inh: 34*; LEDGF integ inh: -1; PG9 Ab binder: 0; UHRF1 ctr MBD2: 3; MBD2 confirm: 2

How did CC(C)(C)OC(=O)C[C@H]1C/C=C\C[C@H](CC(=O)N[C@H](CO)Cc2ccccc2)C(=O)N[C@@H](Cc2ccccc2)COC1=O do in these assays?
rCAG binder: -3; DNMT1 block: -6; UHRF1 binding: 6; MBD2 inh: -1; LEDGF integ inh: -1; PG9 Ab binder: -1

How did COc1ccc(Cc2c(-c3ccc(C)cc3)nc3ccc(Cl)cn23)c(C)c1 do in these assays?
rCAG binder: 32; DNMT1 block: 18; UHRF1 binding: 7; MBD2 inh: 0; LEDGF integ inh: 0; PG9 Ab binder: -1

How did Cc1occc1-c1nnc(SCC(=O)c2c(N)n(C3CC3)c(=O)[nH]c2=O)n1C do in these assays?
rCAG binder: 2; DNMT1 block: -3; UHRF1 binding: 1; MBD2 inh: 3; LEDGF integ inh: -6; PG9 Ab binder: -1

Results for CC(C)CN(C(=O)CSc1nc2ccccc2c(=O)[nH]1)c1c(N)n(CC(C)C)c(=O)[nH]c1=O ?
rCAG binder: 2; DNMT1 block: 4; UHRF1 binding: -2; MBD2 inh: 25*; LEDGF integ inh: -2; PG9 Ab binder: -3; UHRF1 ctr MBD2: 4; MBD2 confirm: 2

Results for O=C(Cn1c(=O)c2cccn2c2ccccc21)NCc1cccc(F)c1 ?
rCAG binder: 5; DNMT1 block: 0; UHRF1 binding: 4; MBD2 inh: 7; LEDGF integ inh: -1; PG9 Ab binder: 1

What do the screens show for `O=C(NCc1ccccc1Cl)C1CCN(S(=O)(=O)N2CCCCC2)CC1`?
rCAG binder: -4; DNMT1 block: -5; UHRF1 binding: 25*; MBD2 inh: 20*; LEDGF integ inh: -1; PG9 Ab binder: -1; UHRF1 ctr MBD2: 4; MBD2 confirm: 1

Results for Cc1ccccc1NC(=O)c1ccc(CN2CCc3ccccc3C2)cc1 ?
rCAG binder: -5; DNMT1 block: -4; UHRF1 binding: 0; MBD2 inh: 34*; LEDGF integ inh: 1; PG9 Ab binder: 1; UHRF1 ctr MBD2: 5; MBD2 confirm: 3

Results for O=C(NC1CCC1)c1ccc(C#Cc2cccc(F)c2)nc1 ?
rCAG binder: 1; UHRF1 binding: 17; MBD2 inh: 17*; LEDGF integ inh: 7; UHRF1 ctr MBD2: 14; MBD2 confirm: 10

What do the screens show for `O=C(NCc1ccc2c(c1)OCO2)C1CCC(CNS(=O)(=O)c2ccc(Cl)cc2)CC1` (configuration not stated)?
rCAG binder: -4; DNMT1 block: 19; UHRF1 binding: -2; MBD2 inh: 20*; LEDGF integ inh: -1; PG9 Ab binder: 1; UHRF1 ctr MBD2: 8; MBD2 confirm: 3

How did CN1C2=N[C@@H](c3ccc4ccccc4c3)CC(=O)N2/C(=C\c2ccccc2)[C@H]1c1ccccc1 do in these assays?
UHRF1 binding: 28*; MBD2 inh: 14*; LEDGF integ inh: 2; UHRF1 ctr MBD2: 20; MBD2 confirm: 12
